Bioassay records: PubChem, Paczesny and Yang Labs, IUPUI and University of Michigan
Shown is part of a subset that was picked to be rich in hits.
ST2 inh – IL1RL1 inhibition | Q01638 | AlphaLISA ST2-Fc/biotin-IL-33 interaction, 1 h | inhibition, % for hits at 17 µM | 2.3% of 78,000 active | AID 1259354; in the data active = inhibition above about 30%
Target sequence (Q01638 whole entry, looked up): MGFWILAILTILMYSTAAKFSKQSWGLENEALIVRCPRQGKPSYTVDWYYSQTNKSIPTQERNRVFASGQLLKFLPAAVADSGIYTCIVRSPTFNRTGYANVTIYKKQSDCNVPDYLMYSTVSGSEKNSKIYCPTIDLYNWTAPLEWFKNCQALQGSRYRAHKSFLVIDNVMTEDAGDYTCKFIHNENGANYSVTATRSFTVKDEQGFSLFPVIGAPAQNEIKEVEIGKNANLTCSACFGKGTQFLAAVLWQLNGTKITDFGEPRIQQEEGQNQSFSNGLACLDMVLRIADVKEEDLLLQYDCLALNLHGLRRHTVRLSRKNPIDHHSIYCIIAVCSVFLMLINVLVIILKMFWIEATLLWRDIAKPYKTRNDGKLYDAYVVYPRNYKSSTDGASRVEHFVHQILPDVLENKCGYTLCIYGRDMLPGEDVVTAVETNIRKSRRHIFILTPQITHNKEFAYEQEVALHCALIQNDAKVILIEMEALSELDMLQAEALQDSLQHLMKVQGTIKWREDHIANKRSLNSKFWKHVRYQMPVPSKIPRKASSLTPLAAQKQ
An asterisk follows results filed as active; i = inactive; ! = a repeat was not active.

SMILES	ST2 inh
Cc1nc2ccccc2c2c1C(=O)N(c1ccccc1)C2=O	i
CC(C)CC(C(=O)Nc1cccc(Cl)c1)N1C(=O)c2ccccc2C1=O (stereo unspecified)	i
O=[N+]([O-])c1cccc(C=Nc2ccc(S(=O)(=O)Nc3ccccn3)cc2)c1	i
C=CCN1C(=O)NC(=O)/C(=C/c2cccc(OCc3ccccc3Cl)c2)C1=O	i
Cc1c(Cl)cccc1-n1ncnc1-c1cccc([N+](=O)[O-])c1	35%*
COc1ccc(-c2ncnn2-c2sc3c(c2C#N)CCCC3)cc1	44%*
COc1ccc(Oc2nc3c(c(=O)n(Cc4ccccc4)c(=O)n3C)n2C)cc1	35%*
O=C(c1ccc(Cl)cc1Cl)N1CCN(c2ccc([N+](=O)[O-])cc2)CC1	i
Cc1ccc2cc(C3(O)CCN(C(=O)COc4cccnc4)CC3)ccc2n1	i
O=c1cc(-c2ccc(O)cc2)oc2c(C3OCC(O)C(O)C3O)c(O)c(C3OCC(O)C(O)C3O)c(O)c12 (stereo unspecified)	i
Cc1ccc(NC(=O)NC[C@H]2O[C@@H](CC(=O)NC3CC3)[C@H](O)[C@@H]2O)cc1	i
Nc1ncnc(SC2=NCCS2)c1[N+](=O)[O-]	i
Cc1ccc(C)c(NS(=O)(=O)c2ccc3c(c2)CCN3C(=O)C2CC2)c1	i
CC1(C)CC(=O)C2=C(C1)Nc1nc(SCc3ccccc3Cl)nn1C2c1cccnc1 (stereo unspecified)	31%*!
O=C(Nc1ccc(-c2nc3ccccc3s2)cc1)C(F)(F)F	i
COc1ccc(C2=Nn3c(nnc3-c3ccccc3)SC2)cc1	i
Oc1oc(-c2ccc(Cl)cc2)nc1C=Nc1ccccn1	33%*
Nc1ccc(-c2ccc(F)cc2Cl)cn1	35%*
COCCN(Cc1ccccc1F)Cc1coc2ccc(C)cc2c1=O	i
Cn1cc(C(=O)NCCN2CCN(Cc3ccccc3)CC2)c2c3ccccc3n(C)c2c1=O	i
N/C(=N/OC(=O)c1ccccc1[N+](=O)[O-])c1cccnc1	i
COc1ccc(CCN2CCC(CN(C)C(=O)c3sccc3Cl)CC2)cc1	i
Cc1[nH]c2ccccc2c1C=C1C(=O)OC2(CCCCC2)OC1=O	48%*
COc1ccc(N=Cc2c(O)n(-c3ccccc3C)c(=O)c3ccccc23)c(OC)c1	43%*
CNC(=O)C1CCC(Cn2c(=O)c3sccc3n(CC(=O)NC(C)C)c2=O)CC1 (stereo unspecified)	i
SMILES	ST2 inh
C[C@H]1[C@@H]2[C@@H](O)C([C@H](C)C(=O)N(C)CCC#N)CC[C@@]2(C)CC[C@@H]1NC(=O)c1cncnc1 (stereo partly specified)	i
Cc1cc(O)c(NC(=O)c2ccccc2C)cc1C	i
N#Cc1nc(COc2ccc(Cl)cc2)oc1N1CCN(Cc2ccccc2)CC1	57%*
CC(=O)Nc1ccc(Nc2nc(C)cc(Nc3ccc(C)cc3)n2)cc1	i
Fc1ccc(C2CC(c3ccc(OCc4ccccc4)cc3)n3ncnc3N2)cc1 (stereo unspecified)	i
COc1ccc(OC)c(-n2c(=O)[nH]c3cc(C(=O)O)ccc3c2=O)c1	i
CCOc1ccc(-c2n[nH]c(C)c2Oc2ccccc2)c(O)c1	i
COc1ccc(S(=O)(=O)Nc2ccc(S(=O)(=O)Nc3cc(OC)ccc3OC)cc2)cc1	49%*
CCC(c1cccnc1)N(C)C(=O)c1cnn(Cc2ccccc2)c1 (stereo unspecified)	i
CCOc1ccc(S(=O)(=O)N=C2C=C(Nc3cccc(C)c3)C(=O)c3ccccc32)cc1	90%*
Cn1c(=O)c2c(ncn2CC(=O)Nc2nc3ccc(S(C)(=O)=O)cc3s2)n(C)c1=O	i
CCOc1ccc(C2CC(c3ccc(OCC)cc3)n3ncnc3N2)cc1 (stereo unspecified)	i
O=C1NC(=Nc2ccccc2)S/C1=C/c1ccc(O)c(O)c1	35%*
CN(CC(=O)NCc1ccccc1Cl)S(=O)(=O)c1ccc(Br)cc1	i
O=C1/C(=C/c2c[nH]c3ccccc23)CC/C1=C\c1c[nH]c2ccccc12	i
COc1ccc(CN2CCCC(O)C2)c(OC)c1OC (stereo unspecified)	i
Cc1ccc(CCN2CC(C(=O)NC3CCCC(C)C3C)CC2=O)cc1 (stereo unspecified)	i
CCOC(=O)C1(CCc2ccccc2)CCCN(C(=O)c2ccc(OC)o2)C1 (stereo unspecified)	i
CN1CCN(Cc2cc(O)ccc2[N+](=O)[O-])CC1	i
Cc1ncc2c(c1CNC(=O)/C=C/c1cccs1)CCN(C(=O)COc1ccccc1)C2	i
COc1ccccc1C1C(C#N)=C(N)SC(N)=C1C#N	i
COc1ccc(C(=O)Nc2ccc(Nc3nc(C)cc(Nc4ccc(C)cc4)n3)cc2)cc1OC	i
C#CCNC(=O)CC[C@H]1CNC(=O)[C@@H]2[C@@H](CCN2CC(C)(C)C)N1C	i
O=[N+]([O-])c1cc(C(F)(F)F)ccc1NCCc1ccccc1	33%*
COc1cc(/C=C/c2cc(O)cc(O)c2)ccc1O	i
SMILES	ST2 inh
CCCNC(=O)c1sc2c(Cl)c(OC)ccc2c1Cl	53%*
CCOC(=O)C1CCC(CNC(=O)NCCCn2c(C(F)(F)F)nc3cccnc32)CC1 (stereo unspecified)	i
Cc1ccc2oc(-c3ccc(NC(=O)c4ccccc4Cl)cc3O)nc2c1	i
COc1ccccc1CN1CCSCC1	i
COc1ccc(C2=NN3C(C2)c2cc(Cl)ccc2OC3c2ccncc2)cc1OC (stereo unspecified)	i
COCCNC(=O)CN1C(=O)/C(=C\c2ccc(Cl)cc2)Sc2ccccc21	i
CCOc1ccccc1C(=O)Nc1ccc([N+](=O)[O-])c(NC(=O)c2ccccc2OCC)c1	i
COc1ccc(S(=O)(=O)N2CCC(C(=O)N3CCC(Cc4ccccc4)CC3)CC2)cc1	i
COc1ccc(CC2(C)OC(c3ccc([N+](=O)[O-])cc3)=NN2C(C)=O)cc1 (stereo unspecified)	49%*
CCC(=O)Nc1c(C(=O)Nc2ccccc2F)oc2ccccc12	i
COc1ccc(N=Cc2cc(Br)cc(Cl)c2O)cc1	i
O=C(Nc1ccccc1)Nc1cccc([N+](=O)[O-])c1	i
Cc1nc2c(c(NC[C@H]3CCc4ccccc4O3)n1)CNC2	i
Cc1[nH]c2ccccc2c1C(=O)CCC(=O)O	i
Cc1cnc(N2CCC(O)(c3ccccc3)CC2)nc1N(C)C	35%*
CC(C)(C)Sc1ccc(SC#N)s1	i
CCCSc1nnc2c(n1)OC(C(=O)c1ccc(OC)cc1)Nc1ccccc1-2 (stereo unspecified)	i
Cc1cccc(Cl)c1S(=O)(=O)N1CCC(O)(C(=O)O)CC1	i
Oc1ccccc1CN1C[C@H](O)C[C@H]1c1nc(-c2ccc3c(c2)OCO3)no1	i
COc1ccc(/C=C2/SC(=O)N(CCC(=O)Nc3ccccc3Br)C2=O)cc1	i
CC(=O)Nc1ccc(NC(=O)c2ccccc2SCc2ccccc2)cc1	i
Nc1ccc(N)c2c1C(=O)c1c(N)ccc(N)c1C2=O	94%*
O=C(O)CCCC(=O)N1CCCc2ccccc21	i
